In all, about 52,000 sequences went through this assay and about 210 (0.4%) were called active. The entries come from a sample that favours actives as a whole. Values without a mark were called inactive.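 How the source made its calls: active means gene whose silencing raises cell survival under the drug, median off-target-corrected z-score across its silencing RNAs 2 or more; inactive means the rest.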
Experiment: Resistance to Poly (ADP-Ribose) Polymerase inhibitor: Gene Identification via Genome-wide siRNA Screen
Conditions: mouse BRCA2 R2336H ES cells, olaparib, CellTiter-Glo viability; hits give high values
How it was run: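 Mouse BRCA2 R2336H ES cells were reverse-transfected with siRNA (20 nM final), treated at 48 h with 500 nM olaparib, and read by CellTiter-Glo after 72 h. Scores: MAD-based z per siRNA, median per gene, seed off-target correction.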

Sequence | z-score
GCCGACUGGUUAAAUACAUTT against Nme3 | -0.45
CCUUCGAACUCGAAAAAUUTT against Olfr722 | 0.346
GGAUGCUACGUUCUGCUAGTT against Bcat2 | -0.76
GGAGAACUGUCAGAACGAGTT against Gpx2 | -2.7
GGAGUACAGUGAUGACAAGTT against Ing5 | 0.235
GGGCUGGAAUAAACUUGUCTT against Usp15 | 1.51 (active)
CCUUGUACCCAGUAAAGUCTT against 2310007B03Rik | -2.34
GGCGGUGAUCCAGGGUUUATT against Klc2 | -0.0337
GCGAACUCCUCUUUAGGCATT against Chrng | -0.258 (active)
GCUCAGACAUGUUCUUACCTT against BC037527 | 0.547
GCCUUUGUAGGUUCAAGUGTT against 2310001H12Rik | 1.78
CGAGAUCACGAGAUCGGUUTT against Prdm4 | 2.21
CCUGGAAAGACUCUCGGAGTT against Cln2 | -0.492
GGUGCAGCCACGAAAACAUTT against Lmln | 1.57
GGGAUGCUUUUGGCCCAAATT against 1110008J03Rik | -0.285
GGCUAGCUAACUAUCUCUGTT against 9230105I15Rik | 0.89
GGUGAUACGUAUUUUUUAGTT against 2700050F09Rik | 1.03 (active)
GGUGAUCAAUCCUCUAAUATT against Cri2 | 3.03
GCUAAAAUUGGAUCAAGGATT against Ccbp2 | 2.14
GAAGAUCCACUUCAUCGCCTT against Psmb10 | -1.82
GGAGAUGACGUGAAAACAATT against Srf | 1.93
GGUCAUGGUCUGAGAUUCUTT against Txnl4 | 0.353
GCCAAUGUAACCUUCAAAATT against Lypla1 | 0.603
GGUCUCCCUUCAGUAUGAGTT against Ela3b | 2.47 (active)
GCUGUUGGUUUCUACUCACTT against Adam21 | 1.43 (active)
CCAAAUUCAUUCUAGCUCGTT against Copeb | 0.474
GGAUUCGAUUCUUCCAAAATT against Peli2 | -1.02
CCUUAUUUUACGGAACUGCTT against Olfr1018 | 0.819
GGUGUCCUUUCAAGUUGAUTT against C530005A01Rik | -0.63

From PubChem BioAssay AID1347423 (Functional Genomics Laboratory (NCATS/FGL), 2020)
